# Test results taken from PubChem BioAssay (NCATS).
# Where “and” joins values, the source holds several entries; their conditions need not be identical. Equal values may be shown once. Values without a mark were called inactive. Records with an inconclusive call do not appear. Entries that show only a call come without a potency. Calls of active or inactive are those of the source. Unless noted, the call rests on the fitted dose curve; in most records, active means well fitted curve in the direction sought with a large enough effect; inconclusive means small, poorly fitted or top-dose-only effect, or another doubt; inactive means no such curve, though single readings can be large; an effect the other way counts as inactive or inconclusive.
# Key:
# [1] = Cell Viability - NIH 3T3 (AID 541); conditions: NIH 3T3 cell viability, qHTS; activity change, negative = cytotoxicity: at 92.2 µM (top of the series); further: nearly all actives have a fitted effect of over 25% in size; further: potency means the concentration at half of the fitted maximal effect
# In short: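 NIH 3T3 mouse embryo fibroblasts (1000 cells/well) were plated in complete medium and treated with compound for 40 hr at 37 °C. Viability was read as intracellular ATP by CellTiter-Glo luminescence; AC50 values came from Hill-equation fits of concentration-response data.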
# [2] = Cell Viability - SH-SY5Y (AID 544); conditions: SH-SY5Y neuroblastoma cell viability; viability change, negative = cytotoxic: at 92.2 µM (top of the series); further: nearly all actives have a fitted effect of over 55% in size
# In short: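 Human neuroblastoma SH-SY5Y cells (1500/well) in complete medium were exposed to compounds for 40 hr at 37 °C; intracellular ATP was then quantified by CellTiter-Glo luminescence after 20 min at room temperature. AC50 came from Hill-equation concentration-response fits.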
# [3] = Cell Viability - Mesenchymal (AID 546);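 further: cells exposed to compound for 40 hours before reading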
# In short: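 Normal human renal glomerulus-derived kidney mesenchymal cells, 1000 per well in complete medium, were treated with compounds for 40 hr at 37 °C. Viability was read as intracellular ATP by CellTiter-Glo luminescence; AC50 values came from Hill-equation fits of qHTS concentration-response data.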
# [4] = Cellular Toxicity (caspase-3) HUV-EC-C (AID 656)
# In short: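 HUV-EC-C endothelial cells, 1000/well, were pre-incubated 5 hr at 37°C, then exposed to compounds for 16 hr at 37°C. Caspase-Glo 3/7 luminescence was read after 20 min at room temperature. AC50 came from Hill fits, normalized to DMSO and 100 uM tamoxifen.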
# [5] = Cellular Toxicity (caspase-3) BJ (AID 658)
# In short: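 Luminescent aminoluciferin-substrate cleavage reports caspase 3/7 activity in normal human BJ fibroblasts after 16 hr compound exposure at 37 °C. Normalized to DMSO (basal) and 10 uM staurosporine (100%); AC50 from Hill fit of concentration-response.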
# [6] = Cellular Toxicity (caspase-3) Hek293 (AID 664); conditions: HEK293 caspase-3 activation, DMSO = 0%, 100 µM tamoxifen = 100%; at 92.2 µM (top of the series);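 further: cells exposed to compound for 16 h at 37 °C before readout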
# In short: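 HEK293 cells were exposed to compounds in complete medium for 16 hr at 37 °C, then caspase-3/7 activity was read by Caspase-Glo 3/7 luminescence after 20 min at room temperature. Data normalized to DMSO and 100 uM tamoxifen; AC50 from Hill fits.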
# [7] = Cellular Toxicity (caspase-3) NIH 3T3 (AID 666); further: potency means the concentration at half of the fitted maximal effect
# In short: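 Mouse NIH 3T3 fibroblasts (1000 cells/well) were treated with compound for 16 hr at 37°C in complete medium; caspase-3/7 activity was read by Caspase-Glo luminescence. Normalized to DMSO and 100 uM tamoxifen; AC50 from Hill fits.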
# [8] = Cell Viability - LYMP2-019 (AID 973); further: nearly all actives have a fitted effect of over 55% in size
# In short: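 Human lymphoblastoid cells were seeded at 2500 cells/well, preincubated 5 hr at 37 C, then exposed to compounds for 24 hr at 37 C in complete medium. Intracellular ATP was measured by CellTiter-Glo luminescence; AC50 from Hill fits.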
# [9] = Cell Viability - LYMP2-023 (AID 975);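 further: cellular ATP measured by luciferase luminescence as viability proxy; nearly all actives have a fitted effect of over 55% in size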
# In short: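 Human lymphoblastoid cells (2500/well) were preincubated 5 hr at 37 C, then exposed to compounds for 24 hr at 37 C in complete medium. Cellular ATP was read by CellTiter-Glo luminescence, and AC50 came from Hill-equation fits.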
# [10] = Cell Viability - LYMP2-022 (AID 987); further: nearly all actives have a fitted effect of over 55% in size
# In short: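 Human lymphoblastoid cells, 2500/well, preincubated 5 hr at 37 C, then exposed to compounds over a concentration range for 24 hr at 37 C in complete medium. Viability read as intracellular ATP by CellTiter-Glo luminescence after 30 min at room temperature; AC50 from Hill fits.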
# [11] = Cell Viability - LYMP1-002 - Assay at 24 hr (AID 993)
# In short: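 Human lymphoblastoid LYMP1-002 cells, 2500/well in complete medium, were treated with compounds for 24 h at 37 C; intracellular ATP was read by CellTiter-Glo luminescence. AC50 values came from Hill-equation fits of qHTS concentration-response data.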
# [12] = molecular target: Thyroid hormone receptor beta (Homo sapiens) (UniProt P10828); assay: qHTS assay for small molecule antagonists of thyroid hormone receptor beta signaling (AID 588547; active means well fitted inhibition curve with a large enough effect in the signal ratio, with a control signal flat, not every such curve was filed as active; the % refers to the signal ratio;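 further: cells stimulated with 0.4 nM T3 agonist during compound exposure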); conditions: TR-UAS-bla HEK293, beta-lactamase ratio, antagonist mode, 18 h
# Thyroid hormone receptor beta (Homo sapiens), sequence (P10828 whole entry, looked up): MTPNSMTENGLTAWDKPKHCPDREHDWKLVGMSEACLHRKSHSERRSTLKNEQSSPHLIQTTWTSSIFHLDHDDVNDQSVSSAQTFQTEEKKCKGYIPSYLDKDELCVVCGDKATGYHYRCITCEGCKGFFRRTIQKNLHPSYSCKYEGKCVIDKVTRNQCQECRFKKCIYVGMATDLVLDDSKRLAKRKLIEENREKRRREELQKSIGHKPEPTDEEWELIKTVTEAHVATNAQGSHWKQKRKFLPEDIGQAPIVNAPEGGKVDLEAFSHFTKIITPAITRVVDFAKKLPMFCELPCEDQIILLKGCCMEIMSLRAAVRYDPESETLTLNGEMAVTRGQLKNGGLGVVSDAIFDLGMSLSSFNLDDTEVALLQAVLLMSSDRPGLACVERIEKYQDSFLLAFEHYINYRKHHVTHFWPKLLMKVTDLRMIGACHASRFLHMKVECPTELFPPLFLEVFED
# In short: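 TR-UAS-bla GripTite HEK293 cells in 2% charcoal/dextran FBS medium were preincubated 4 h at 37 C, given compound (0.59 nM to 92 uM) plus 0.4 nM T3 (final) for 18 h, then CCF4 for 2 h at RT; Hill fit gave IC50.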
# [13] = qHTS assay for small molecule activators of the p53 signaling pathway (AID 651743; active means well fitted activation curve with a large enough effect in the signal ratio, not every such curve was filed as active; the % refers to the signal ratio); conditions: HCT-116 p53RE-bla, beta-lactamase FRET ratio, 16 h; activation: active compounds read high
# In short: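 p53RE-bla HCT-116 cells with a stably integrated beta-lactamase reporter under p53 response elements were plated, rested 5 hours at 37 C/5% CO2, then exposed to compounds in DMSO for 16 hours at 37 C. LiveBLAzer B/G FRET substrate was read after 2 hours at room temperature.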
# [14] = qHTS assay for small molecule disruptors of the mitochondrial membrane potential - 1 hr assay (AID 651754; calls by dose curve; further: nearly all actives have a fitted effect of over 35% in size; further: potency means the concentration at half of the fitted maximal effect)
# In short: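 HepG2 cells, attached overnight at 37C, were exposed to compound or DMSO vehicle for 1 hr at 37C, 5% CO2, then stained with Mito-MPS dye for 30 min. Red aggregate versus green monomer fluorescence reports membrane potential.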
# [15] = qHTS assay for small molecule disruptors of the mitochondrial membrane potential - 5 hr assay (AID 651755; calls by dose curve; further: nearly all actives have a fitted effect of over 40% in size; further: potency means the concentration at half of the fitted maximal effect)
# In short: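 HepG2 cells, attached overnight at 37C, were exposed to compound or DMSO for 5 hr at 37C, 5% CO2. Mito-MPS dye was then added for 30 min, and fluorescence read at 490/535 nm (monomers) and 540/590 nm (aggregates).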
# [16] = molecular target: Peroxisome proliferator-activated receptor alpha (Homo sapiens) (UniProt Q07869); assay: qHTS assay for small molecule agonists of the peroxisome proliferator-activated receptor alpha (PPARalpha) signaling pathway (AID 651778); conditions: PathHunter PPARalpha complementation, chemiluminescence, 6 h; active compounds read high
# Peroxisome proliferator-activated receptor alpha (Homo sapiens), sequence (Q07869 whole entry, looked up): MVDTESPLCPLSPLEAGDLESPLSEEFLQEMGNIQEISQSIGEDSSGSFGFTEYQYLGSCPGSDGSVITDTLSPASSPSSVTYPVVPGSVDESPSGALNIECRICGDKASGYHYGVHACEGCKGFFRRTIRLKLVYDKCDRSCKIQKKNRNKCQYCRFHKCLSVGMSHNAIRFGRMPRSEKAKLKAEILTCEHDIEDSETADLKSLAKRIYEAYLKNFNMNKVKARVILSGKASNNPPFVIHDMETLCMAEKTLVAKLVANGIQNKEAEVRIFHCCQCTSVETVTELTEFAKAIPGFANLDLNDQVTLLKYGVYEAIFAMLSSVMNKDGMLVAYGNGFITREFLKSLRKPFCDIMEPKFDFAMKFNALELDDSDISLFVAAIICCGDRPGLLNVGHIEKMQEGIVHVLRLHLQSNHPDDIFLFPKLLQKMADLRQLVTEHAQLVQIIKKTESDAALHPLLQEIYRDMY
# In short: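 Cells plated at 2,000/well and held overnight at 37 C, 5% CO2, then compound added by pin tool for 6 hr; after PathHunter detection reagent and 60 min at room temperature, chemiluminescence from enzyme complementation was read.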
# [17] = Cellular Toxicity (caspase-3) SHSY5Y (AID 657)
# In short: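 SH-SY5Y human neuroblastoma cells (1500/well) were treated with compounds for 16 h at 37 °C, then Caspase-Glo 3/7 luminescence was read after 1 h at room temperature. Data normalized to DMSO and 10 uM staurosporine; AC50 from Hill fits.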
# [18] = Cellular Toxicity (caspase-3) Mesangial (AID 660);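 further: cells exposed to compound for 16 h before the caspase read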
# In short: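 Human renal glomerular mesangial cells (1000/well) were treated with compounds for 16 h at 37 °C in complete medium, then caspase 3/7 activity was read by Caspase-Glo luminescence. Data were normalized to DMSO and 100 uM tamoxifen; AC50 from Hill fits.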
# [19] = Cellular Toxicity (caspase-3) H-4-II-E (AID 663); conditions: Potency: caspase-3 activation;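 further: cells exposed to compound for 16 hr before readout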
# In short: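 Luminescence from caspase-cleaved aminoluciferin substrate, read 20 min after reagent addition, reports caspase 3/7 activation in rat H-4-II-E cells after 16 hr compound exposure. Normalized to DMSO (basal) and 100 uM tamoxifen (100%); AC50 from Hill fits.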
# [20] = Cell Viability - LYMP1-002 - Assay at 40 hr (AID 994); further: nearly all actives have a fitted effect of over 60% in size
# In short: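 Human lymphoblastoid cells, 2500/well in complete medium, were preincubated 5 hr at 37 C, then exposed to compounds for 40 hr at 37 C. Intracellular ATP was read by CellTiter-Glo luminescence after 30 min at room temperature; AC50 from Hill-equation fits.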
SMILES,Potency [1],Potency [2],Potency [3],outcome [4],outcome [5],caspase-3 activation [6] [%],Potency [7],Potency [8],Potency [9],Potency [10],Potency [11],activity change % (negative = inhibition) [12],activation [13],Potency [14],Potency [15],max response [16],outcome [17],outcome [18],Potency [19],Potency [20]
CCOP(=S)(OCC)SCCSCC,inactive,inactive,inactive,inactive,inactive,0.951,inactive,inactive,inactive,inactive,inactive,6.91% and -9.69%,-1.38% and -6.24%,inactive,inactive,-1.85% and -0.372%,–,–,–,–
O=[N+]([O-])CCO,inactive,inactive,inactive,inactive,–,0.0344,–,inactive,inactive,inactive,inactive,2.47%,–,–,–,-2.47%,inactive,inactive,inactive,inactive
CCNCC,inactive,inactive,inactive,inactive,inactive,1.2,inactive,inactive,inactive,inactive,inactive,15.3%,–,inactive,inactive,7.15%,inactive,inactive,inactive,inactive
CC(Cl)CCl (centres undefined),inactive,inactive,inactive,inactive,inactive,-1.21,–,inactive,inactive,inactive,inactive,-3.7%,0.619%,inactive,inactive,-4.11%,inactive,inactive,inactive,inactive
ClCc1ccccn1,inactive,inactive,inactive,inactive,–,0.273,inactive,inactive,inactive,inactive,inactive,-1.68%,-0.689% and -0.994%,inactive,inactive,-1.73% and -0.41%,inactive,inactive,inactive,inactive
[O-][Cl+2]([O-])O,inactive,inactive,inactive,inactive,–,–,inactive,inactive,inactive,inactive,inactive,–,0.222%,inactive,inactive,-2.92%,–,inactive,inactive,inactive
CCOP(=O)(OCC)OCC,inactive,inactive,inactive,inactive,inactive,0.845,inactive,–,–,inactive,–,-0.564% and 12.2%,2.61% and -1.3%,inactive,inactive,0.636% and -0.566%,inactive,inactive,inactive,inactive
Cl/C=C\Cl,inactive,inactive,inactive,inactive,inactive,0.708,inactive,inactive,inactive,inactive,inactive,0.348%,1.35%,inactive,–,-0.887%,–,inactive,–,inactive
CCCCCOC(=O)c1ccccc1C(=O)OCCCCC,inactive,inactive,inactive,inactive,inactive,3.92,inactive,–,inactive,inactive,–,15.4% and 2.77%,-1% and 1.8%,inactive,inactive,-4.34% and -0.557%,inactive,inactive,inactive,inactive
ClCCBr,inactive,inactive,inactive,inactive,inactive,-0.69,inactive,–,inactive,inactive,inactive,0.0673%,0.777%,inactive,inactive,–,inactive,inactive,inactive,inactive
C=COC(C)=O,inactive,inactive,inactive,inactive,inactive,1.36,inactive,inactive,–,inactive,inactive,0.373%,–,inactive,inactive,–,inactive,inactive,inactive,inactive
CCOS(C)(=O)=O,inactive,inactive,inactive,inactive,–,-3.11,inactive,inactive,inactive,inactive,inactive,-1.09%,-2.6%,inactive,inactive,0.417%,inactive,inactive,inactive,–
c1ccc(NNc2ccccc2)cc1,inactive,inactive,inactive,inactive,inactive,-0.473,–,inactive,inactive,inactive,inactive,8.59%,-0.259% and 0.698%,inactive,inactive,-1.84% and -2.39%,inactive,inactive,–,–
O=[N+]([O-])c1ccccc1O,inactive,inactive,inactive,inactive,inactive,-0.522,–,inactive,inactive,inactive,inactive,-16.2%,-2.01%,inactive,inactive,-0.691%,–,inactive,inactive,inactive
Nc1cc(Cl)cc(Cl)c1,inactive,inactive,inactive,inactive,inactive,1.09,inactive,inactive,inactive,inactive,inactive,–,1.82%,inactive,inactive,–,–,inactive,–,inactive
CC(C)C#N,inactive,inactive,inactive,inactive,–,1.03,inactive,inactive,inactive,inactive,inactive,-3.27%,–,inactive,inactive,–,inactive,inactive,inactive,inactive
Cc1ccc2c(c1N)C(=O)c1ccccc1C2=O,25.1 µM (active),inactive,–,inactive,inactive,-8.32,–,inactive,inactive,inactive,inactive,1.36%,7.91% and 8.94%,2.66 µM (active),2.66 µM (active),-8.43% and -4.54%,inactive,inactive,inactive,inactive
Cc1cccc(C)c1N,inactive,inactive,–,inactive,inactive,0.142,inactive,inactive,inactive,inactive,inactive,-2.91%,1.32%,inactive,inactive,1.61%,–,–,inactive,inactive
O=C(O)c1cc(Cl)ccc1Cl,inactive,inactive,–,inactive,inactive,-1.49,inactive,inactive,inactive,inactive,inactive,12.5%,-4.12%,inactive,inactive,5.32%,inactive,inactive,inactive,inactive
O=[N+]([O-])c1c(Cl)c(Cl)c(Cl)c(Cl)c1Cl,31.6 µM (active),inactive,inactive,inactive,inactive,2.86,31.6 µM (active),inactive,inactive,inactive,inactive,14.8%,-1.05% and 4.15%,inactive,inactive,3.1% and -1.25%,inactive,inactive,inactive,inactive
Nc1ccc([N+](=O)[O-])cc1[N+](=O)[O-],10 µM (active),inactive,–,inactive,inactive,-0.459,inactive,inactive,inactive,inactive,inactive,0.221%,–,18.8 µM (active),33.5 µM (active),-8.48%,inactive,inactive,inactive,inactive
Cl/C=C/Cl,inactive,inactive,inactive,inactive,inactive,-0.612,inactive,inactive,inactive,inactive,inactive,-4.77%,-3.7%,–,–,-4.81%,inactive,inactive,inactive,inactive
c1ccc(Nc2ccc(Nc3ccccc3)cc2)cc1,–,–,inactive,inactive,inactive,–,inactive,inactive,inactive,–,inactive,–,–,42.2 µM (active),59.6 µM (active),–,inactive,inactive,inactive,inactive
Nc1c(Cl)cc([N+](=O)[O-])cc1Cl,inactive,inactive,–,inactive,inactive,6.24,inactive,inactive,inactive,inactive,–,16.2% and 3.97%,–,29.8 µM (active),42.2 µM (active),-4.31% and -1.23%,inactive,inactive,inactive,inactive
Oc1cc(Cl)ccc1Cl,inactive,inactive,inactive,–,inactive,-1.46,inactive,–,inactive,inactive,inactive,-3.5%,0.543% and -4%,–,inactive,-3.18% and 0.376%,inactive,inactive,inactive,inactive
